Activity calls are given as the source filed them.

For test [1], the system named is Human papillomavirus type 1a protein E7 (residues 44-93). The experiment in a line: small molecules binding HPV E7 44-93 – biochemical, small-molecule microarray, residues 44-93, 635 nm fluorescence, primary screen (AID 1108).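 Note: E7 fragment applied at 1 µg/mL in TBST for 1 h at 4 C; score combines spot fluorescence with its signal to noise ratio.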 To be noted: fluorescence 635 nm, higher = more signal.
Test [2] is described as follows: hepatitis C replication reporter changes, two-sided – Huh7 cells, luciferase reporter, HCV replication inhibitor project, primary screen (AID 1109).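 Note: huh7 hepatoma cells harbouring a luciferase neomycin HCV replicon reporter; luciferase luminescence as measure of HCV replicon replication; test concentration not given here.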 To be noted: Huh7 HCV replicon luciferase reporter, 48 h; higher = more signal.
The target in test [3] is Left-right determination factor 2 (Homo sapiens) (UniProt O00292). The experiment in a line: small molecules binding LEFTY2 protein – biochemical, small-molecule microarray, 635 nm fluorescence scan, primary screen (AID 1110). To be noted: higher = more signal.
The target of test [4] is Calmodulin-1 (Homo sapiens) (UniProt P0DP23). Put plainly: small molecules binding calmodulin-1 with EGTA – biochemical, small-molecule microarray, Cy5-labelled CALM1, profiling panel (AID 1111).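 Note: labelled calmodulin applied in Tris saline Tween buffer holding calcium plus EGTA and DTT.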 To be noted: Cy5-CALM1 binding fluorescence, higher = more signal.
For test [5] the target is unchanged. Put plainly: small molecules binding Ca-loaded calmodulin-1 – biochemical, small-molecule microarray, Cy5-labelled CALM1, plus calcium, artefact control for SMM control-protein annotation, profiling panel (AID 1112).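 Note: score merges spot fluorescence with signal to noise from triplicate slides.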 The settings on record: Cy5-CALM1 binding fluorescence, higher = more signal.
Test [6] can be described thus: probe aWnt5a binding to arrayed compounds – biochemical, biotinylated probe, 635/667 nm fluorescence, primary screen (AID 1113).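 Note: score merges 667 nm fluorescence intensity with signal-to-noise per printed feature.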 The settings on record: small-molecule microarray, higher = more signal.
Test [7] in a line: probe aShh binding to arrayed compounds – biochemical, biotinylated probe, 635/667 nm fluorescence, primary screen (AID 1114).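 Note: probe is biotin-labelled aShh protein from a stem cell growth factor screen; measures binding of labelled protein to compounds printed on the slide; score merges feature fluorescence at 667 nm with signal-to-noise.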 The settings on record: small-molecule microarray, higher = more signal.
Test [8] can be described thus: probe aNog binding to arrayed compounds – biochemical, biotinylated probe, 635/667 nm fluorescence, primary screen (AID 1115).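 Note: probe is biotinylated aNog protein used at 0.15 µg/mL for 1 h at 4 C; z-score combines 667 nm fluorescence of each spot with its signal to noise.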 The settings on record: small-molecule microarray, higher = more signal.
For test [9], the target named is Torsin-1A-interacting protein 1 (Homo sapiens) (UniProt Q5JTV8). Put plainly: compound microarray binding of lysate hLAP1 – cell lysate, small-molecule microarray, COS7 lysate, 635/667 nm fluorescence, primary screen (AID 1116). The settings on record: 635 nm fluorescence, higher = more signal.
Test [10] concerns the target Alpha-bungarotoxin (Bungarus multicinctus) (UniProt P60615). The experiment in a line: compounds binding labelled alpha-BTX control protein – biochemical, small-molecule microarray, Alexa647 label, 635/667 nm fluorescence, artefact control for SMM control protein annotation, profiling panel (AID 1117). The settings on record: alpha-BTX-A647 binding fluorescence, higher = more signal.

The target of a further test is Albumin (Bos taurus) (UniProt P02769). The experiment in a line: compounds binding labelled BSA control protein – biochemical, small-molecule microarray, Alexa647 label, 635/667 nm fluorescence, artefact control for SMM control protein annotation, profiling panel (AID 1118).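 Note: score merges 667 nm emission intensity and signal-to-noise per printed compound spot.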 To be noted: BSA-A647 binding, fluorescence 635 nm, higher = more signal.
The nature of test [11]: probe aXIP binding to arrayed compounds – biochemical, NeuroSMM set, 635/667 nm fluorescence, primary screen (AID 1119).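 Note: probe is the protein aXip251-270 applied at 1 µg/mL to compound-printed slides; binding of probe to printed compounds measured as 667 nm fluorescence plus signal to noise.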 To be noted: small-molecule microarray, higher = more signal, called active from +8 up or from −8 down.
Test [12] can be described thus: probe aNOTCH3 binding on compound microarray – biochemical, small-molecule microarray, 635/667 nm fluorescence, primary screen (AID 1120).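 Note: probe is a biotin-tagged antibody raised against NOTCH3 rather than NOTCH3 protein; score merges spot fluorescence near 667 nm with spot signal to noise.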 To be noted: higher = more signal.
A short description of test [13]: probe aNOTCH2 binding on compound microarray – biochemical, small-molecule microarray, 635/667 nm fluorescence, primary screen (AID 1121).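 Note: score merges feature fluorescence read at 667 nm with its signal to noise.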 To be noted: higher = more signal.
The target in test [14] is Carbonic anhydrase 2 (Homo sapiens) (UniProt P00918). The experiment in a line: compounds binding carbonic anhydrase 2 – biochemical, small-molecule microarray, Alexa647-labelled CAII, profiling panel (AID 1122). The settings on record: CAII-A647 binding fluorescence, higher = more signal.
The nature of test [15]: COS7 lysate on small-molecule microarray, probe aHis, 635 nm (AID 1123).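 Note: z-score combines 667nm fluorescence intensity with signal-to-noise per printed compound spot.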 To be noted: COS7 cell lysate, fluorescence, higher = more signal.
Test [16] in a line: probe aLAP1 signal on lysate-treated microarray – cell lysate, small-molecule microarray, COS7 lysate, primary screen (AID 1124).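 Note: lysate comes from COS7 cells expressing LAP1 and is applied at 0.3 µg/mL; score merges spot fluorescence near 667 nm with signal-to-noise over triplicate slides.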 To be noted: probe aLAP1, fluorescence, higher = more signal.
The test system of the next test is Sam68 (KHDRBS1). The experiment in a line: compounds binding KHDRBS1 protein – biochemical, small-molecule microarray, 635 nm fluorescence, primary screen (AID 1125).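 Note: score merges 667 nm channel intensity with signal to noise over triplicate slides.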 To be noted: higher = more signal.
In test [17] the test system is Chordin-like protein 2 (CHRDL2). The experiment in a line: compounds binding chordin-like 2 – biochemical, small-molecule microarray, 635 nm fluorescence, primary screen (AID 1126).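 Note: printed compound slides probed with Chrdl2 protein at 4 µg/mL for 1 h at 4 C; score merges 667 nm emission intensity with signal to noise over three replicate slides.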 The settings on record: fluorescence 635 nm, higher = more signal.
The target of test [18] is Concanavalin-A (Canavalia ensiformis) (UniProt P02866). Put plainly: compounds binding concanavalin A lectin – biochemical, small-molecule microarray, Alexa647 label, 635 nm, artefact control for SMM control protein annotation, primary screen (AID 1127).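 Note: z combines 667 nm emission intensity with signal-to-noise across three replicate slides.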 To be noted: ConA-A647 binding fluorescence, higher = more signal.
Concanavalin-A (Canavalia ensiformis), sequence (P02866 whole entry, looked up): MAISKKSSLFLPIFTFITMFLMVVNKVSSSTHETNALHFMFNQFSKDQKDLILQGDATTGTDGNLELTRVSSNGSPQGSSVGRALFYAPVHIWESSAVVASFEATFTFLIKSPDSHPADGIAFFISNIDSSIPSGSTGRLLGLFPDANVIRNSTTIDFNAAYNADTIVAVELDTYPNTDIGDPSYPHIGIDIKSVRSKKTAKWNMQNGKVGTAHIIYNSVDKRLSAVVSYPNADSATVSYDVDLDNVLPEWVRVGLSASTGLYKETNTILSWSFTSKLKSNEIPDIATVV

Torsin-1A-interacting protein 1 (Homo sapiens), sequence (Q5JTV8 whole entry, looked up): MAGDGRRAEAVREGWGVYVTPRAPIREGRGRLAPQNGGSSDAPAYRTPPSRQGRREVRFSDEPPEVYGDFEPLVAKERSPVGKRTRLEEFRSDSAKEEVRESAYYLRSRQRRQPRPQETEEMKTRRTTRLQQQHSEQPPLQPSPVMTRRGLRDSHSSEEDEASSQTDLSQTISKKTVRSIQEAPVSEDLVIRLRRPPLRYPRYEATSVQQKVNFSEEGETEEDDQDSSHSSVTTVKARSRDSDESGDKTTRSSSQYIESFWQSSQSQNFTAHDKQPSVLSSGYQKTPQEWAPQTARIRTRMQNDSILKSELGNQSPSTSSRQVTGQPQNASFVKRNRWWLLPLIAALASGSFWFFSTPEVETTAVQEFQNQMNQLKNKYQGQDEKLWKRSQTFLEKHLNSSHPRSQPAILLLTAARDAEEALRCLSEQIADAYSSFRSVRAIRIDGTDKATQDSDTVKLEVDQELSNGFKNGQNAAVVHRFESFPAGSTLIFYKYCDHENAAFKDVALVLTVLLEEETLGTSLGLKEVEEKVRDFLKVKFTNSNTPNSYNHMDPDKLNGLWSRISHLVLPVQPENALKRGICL
Albumin (Bos taurus), sequence (P02769 whole entry, looked up): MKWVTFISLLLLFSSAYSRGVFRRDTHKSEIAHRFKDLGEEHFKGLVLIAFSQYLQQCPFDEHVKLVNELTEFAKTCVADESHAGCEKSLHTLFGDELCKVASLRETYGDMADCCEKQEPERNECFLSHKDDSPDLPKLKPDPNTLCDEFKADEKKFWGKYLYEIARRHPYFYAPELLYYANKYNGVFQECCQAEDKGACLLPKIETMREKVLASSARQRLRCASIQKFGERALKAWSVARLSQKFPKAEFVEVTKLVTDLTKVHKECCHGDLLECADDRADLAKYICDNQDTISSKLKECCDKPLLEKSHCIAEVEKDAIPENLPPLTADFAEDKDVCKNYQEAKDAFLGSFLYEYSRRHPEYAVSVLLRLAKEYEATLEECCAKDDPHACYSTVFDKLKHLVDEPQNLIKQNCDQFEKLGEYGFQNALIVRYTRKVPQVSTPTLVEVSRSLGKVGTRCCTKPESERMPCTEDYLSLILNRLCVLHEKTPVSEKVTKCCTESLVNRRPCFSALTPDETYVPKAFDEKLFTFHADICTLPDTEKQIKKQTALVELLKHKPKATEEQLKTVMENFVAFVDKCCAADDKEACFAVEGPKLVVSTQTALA
Left-right determination factor 2 (Homo sapiens), sequence (O00292 whole entry, looked up): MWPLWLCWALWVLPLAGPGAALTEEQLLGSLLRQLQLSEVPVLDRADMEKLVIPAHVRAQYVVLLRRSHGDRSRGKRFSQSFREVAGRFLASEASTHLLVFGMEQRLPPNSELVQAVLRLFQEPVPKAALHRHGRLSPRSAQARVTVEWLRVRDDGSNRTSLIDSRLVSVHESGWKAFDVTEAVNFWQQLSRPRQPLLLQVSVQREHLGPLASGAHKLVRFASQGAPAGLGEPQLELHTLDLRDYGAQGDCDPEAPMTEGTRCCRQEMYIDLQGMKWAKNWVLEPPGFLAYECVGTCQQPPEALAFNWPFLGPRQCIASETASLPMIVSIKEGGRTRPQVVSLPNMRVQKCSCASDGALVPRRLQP
Alpha-bungarotoxin (Bungarus multicinctus), sequence (P60615 whole entry, looked up): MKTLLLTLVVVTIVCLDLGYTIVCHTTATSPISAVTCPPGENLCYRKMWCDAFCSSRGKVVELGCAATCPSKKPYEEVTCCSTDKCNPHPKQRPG

`C=CCOC(=O)[C@H]1[C@@H]2C(=O)O[C@@H](c3ccccc3)[C@@H](c3ccccc3)N2[C@@H](c2ccc(OCCOC(=O)[C@@H]3C[C@@H]4C(=O)N[C@@H](Cc5ccccc5)C(=O)N4[C@@H]3c3ccc(O)cc3)cc2)[C@]12C(=O)Nc1ccccc12`: the composite z-score in test [1] was 1.35; in test [3], 0.747; in test [4], 1.48; in test [5] it was 0.0137; in test [6], -0.124; in test [7] it was -0.232. The composite z-score in test [8] is 0.281; in [9], 0.409; in test [10], 0.948; with Albumin (Bos taurus), 0.527; in [12] it was 0.0382; in [13] it was -0.181. The composite z-score in test [14] was determined as 0.67; in test [15], 1.74; in [16], 0.509; with Sam68 (KHDRBS1), 1.3; in [17], 1.11; in test [18], 1.16. The molecule also gave a z-score in test [2] of -1.85. In addition, the composite Z-score in test [11] is 0.129 (inactive).
Consider `CCCCNC(=O)c1ccc(C#C[Si](C)(C)C)c(OC(C)=O)c1`, for which the composite z-score is 0.315 in test [1]; 0.431 in test [3]; -0.262 in test [4]; -0.834 in test [5]; -0.191 in test [6]; 0.0952 in test [7]. Moreover, the composite z-score in test [8] was -0.185; in test [9], 0.37; in [10], 0.25; with Albumin (Bos taurus), -0.175; in [12] it was -0.0328; in test [13], -0.154. The composite z-score in test [14] is -0.14; in test [15] it was 0.353; in test [16] it was 0.0462; with Sam68 (KHDRBS1), 0.469; in test [17], 0.782; in [18] it was 0.0668. Also, the z-score in test [2] was determined as 0.93. In addition, the composite Z-score in test [11] is 0.378 (inactive).
In the case of `CC(C)[Si](C#CCCCC#N)(O[C@H](c1ccccc1)c1cn([C@H](C)c2ccccc2)nn1)C(C)C`, the composite z-score was 1.21 in [1]; 0.392 in [3]; -0.0129 in test [4]; -0.0984 in [5]; -0.0924 in test [6]; 0.318 in [7]. For the same molecule, the composite z-score in test [8] was -0.262; in [9] it was 0.137; in [10], 0.18; in the test with Albumin (Bos taurus), 0.221; in test [12] it was 0.0357; in test [13], -0.0405. The composite z-score in test [14] is 0.506; in [15] it was 0.879; in test [16], 0.0714; in the test with Sam68 (KHDRBS1), 1.24; in test [17], 0.293; in test [18] it was 0.444. The molecule also registered a z-score in test [2] of -1.91. The composite Z-score in test [11] was -0.0102 (inactive).
Take `O=C1OCCC/C=C\[C@H]2OC34C=CCN(Cc5ccccc5)C(=O)[C@H]3N(CCCCCO)C(=O)[C@@H]4C12` (stereo not given in full): the composite z-score in test [1] was -0.486; in test [3] it was -0.296; in test [4] it was -1; in [5], -0.775; in test [6] it was -0.169; in test [7], 0.0121. Besides, the composite z-score is 0.0847 in [8]; 2.22 in test [9]; -1.57 in test [10]; 0.499 in the test with Albumin (Bos taurus); -0.366 in test [12]; -0.112 in [13]. Also, the composite z-score in test [14] was 0.861; in test [15] it was 3.41; in test [16] it was 1.65; with Sam68 (KHDRBS1), -0.904; in [17], -0.906; in test [18], -1.64. Moreover, in test [2], the z-score is -1.06. Besides, the composite Z-score in test [11] is -0.615 (inactive).
Regarding `COC(=O)[C@]1(CO)N=C(c2ccc(OCCCO)cc2)O[C@@H]1c1ccccc1CN=[N+]=[N-]`, the composite z-score in test [1] is -0.0942; in test [3], -0.266; in [4] it was -0.738; in test [5], -0.0036; in [6], -0.145; in [7] it was 0.0611. Also, the composite z-score in [8] is -0.0007; in test [9] it was 0.751; in test [10] it was -0.0756; with Albumin (Bos taurus), -0.421; in test [12], -0.122; in test [13], -0.127. Moreover, the composite z-score was found to be 0.7 in test [14]; 1.25 in test [15]; 0.0153 in test [16]; 0.363 with Sam68 (KHDRBS1); 0.265 in test [17]; 0.257 in test [18]. Further, the z-score in test [2] was determined as 0.606. For the same molecule, the composite Z-score in test [11] is 0.277 (inactive).

These data come from PubChem BioAssay.
